# Test results from the supplement of paper PMC10849652.
# Of roughly 8,800 targets only a part is listed; those with a hit were picked by preference. About 0.5% of all pairs of compound and target were hits. Unmarked numbers belong to inactive results.
# What was measured:
# Assay in all cases: log2 fold change, soluble protein after heating vs DMSO (PISA); higher = thermal stabilisation; K562 lysate, 10 uM; active = over 0.2 and 3.5 SD of the protein, either way, in both replicates (recomputed)
# nilotinib = compound: Cc1cn(-c2cc(NC(=O)c3ccc(C)c(Nc4nccc(-c5cccnc5)n4)c3)cc(C(F)(F)F)c2)cn1 [nilotinib]
# Procedure, shortened: (§1)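 K562 pellets were dounce-homogenised in PBS pH 7.4 containing 1 mM MgCl2, and the crude extract, at 1 mg/mL protein, was exposed to 10 μM compound for 30 min. Aliquots were heated for 3 min across 48°C-58°C, pooled, brought to 0.5% NP-40 at 4°C and spun at 21,000xg for 90 min, with the supernatant taken as soluble protein. TMTpro 16plex LC-MS/MS with equalised channel sums quantified that protein. Values are log-two fold changes in thermal stability relative to solvent controls, taken from duplicates.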
# [1] = compound: Cc1nc(Nc2n[nH]c3c2CN(C(=O)N[C@H](CN(C)C)c2ccccc2)C3(C)C)c2sccc2n1
# Procedure, shortened: as §1
# dasatinib = compound: Cc1nc(Nc2ncc(C(=O)Nc3c(C)cccc3Cl)s2)cc(N2CCN(CCO)CC2)n1 [dasatinib]
# Procedure, shortened: as §1
# [2] = compound: Cc1ncc(-c2ccnc(Nc3ccc(S(C)(=O)=O)cc3)n2)n1C(C)C
# Procedure, shortened: as §1
# [3] = compound: Cn1cc(-c2ccc3c(c2)CCN3C(=O)Cc2cccc(C(F)(F)F)c2)c2c(N)ncnc21
# Procedure, shortened: as §1
# quisinostat = compound: Cn1cc(CNCC2CCN(c3ncc(C(=O)NO)cn3)CC2)c2ccccc21 [quisinostat]
# Procedure, shortened: as §1
# tipifarnib = compound: Cn1cncc1[C@@](N)(c1ccc(Cl)cc1)c1ccc2c(c1)c(-c1cccc(Cl)c1)cc(=O)n2C [tipifarnib]
# Procedure, shortened: as §1
# [4] = compound: NC(=O)Nc1cc(-c2cccc(F)c2)sc1C(=O)N[C@H]1CCCNC1
# Procedure, shortened: as §1
# [5] = compound: NC(=O)c1cnc(N[C@@H]2CCCC[C@@H]2N)nc1Nc1cccc(-n2nccn2)c1
# Procedure, shortened: as §1
# [6] = compound: NC1(c2ccc(-c3nc4ccn5c(=O)[nH]nc5c4cc3-c3ccccc3)cc2)CCC1
# Procedure, shortened: as §1
# [7] = compound: NCC(=O)Nc1ccc(-n2nc(C(F)(F)F)cc2-c2ccc3c(ccc4ccccc43)c2)cc1
# Procedure, shortened: as §1
# vorinostat = compound: O=C(CCCCCCC(=O)Nc1ccccc1)NO [vorinostat]
# Procedure, shortened: as §1
# silmitasertib = compound: O=C(O)c1ccc2c(c1)nc(Nc1cccc(Cl)c1)c1ccncc12 [silmitasertib]
# Procedure, shortened: as §1
# [8] = compound: O=C1NC(=O)C(c2cnc3ccccn23)=C1c1cn2c3c(cc(F)cc13)CN(C(=O)N1CCCCC1)CC2
# Procedure, shortened: as §1
# entospletinib = compound: c1cn2cc(-c3ccc4cn[nH]c4c3)nc(Nc3ccc(N4CCOCC4)cc3)c2n1 [entospletinib]
# Procedure, shortened: as §1
# Sequence of UniProt Q9Y3B4 (Q9Y3B4 whole entry, looked up): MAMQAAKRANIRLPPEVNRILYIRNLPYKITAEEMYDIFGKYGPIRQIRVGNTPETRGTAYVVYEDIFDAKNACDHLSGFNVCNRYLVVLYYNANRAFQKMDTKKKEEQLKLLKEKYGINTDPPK
# Sequence of UniProt Q14534 (Q14534 whole entry, looked up): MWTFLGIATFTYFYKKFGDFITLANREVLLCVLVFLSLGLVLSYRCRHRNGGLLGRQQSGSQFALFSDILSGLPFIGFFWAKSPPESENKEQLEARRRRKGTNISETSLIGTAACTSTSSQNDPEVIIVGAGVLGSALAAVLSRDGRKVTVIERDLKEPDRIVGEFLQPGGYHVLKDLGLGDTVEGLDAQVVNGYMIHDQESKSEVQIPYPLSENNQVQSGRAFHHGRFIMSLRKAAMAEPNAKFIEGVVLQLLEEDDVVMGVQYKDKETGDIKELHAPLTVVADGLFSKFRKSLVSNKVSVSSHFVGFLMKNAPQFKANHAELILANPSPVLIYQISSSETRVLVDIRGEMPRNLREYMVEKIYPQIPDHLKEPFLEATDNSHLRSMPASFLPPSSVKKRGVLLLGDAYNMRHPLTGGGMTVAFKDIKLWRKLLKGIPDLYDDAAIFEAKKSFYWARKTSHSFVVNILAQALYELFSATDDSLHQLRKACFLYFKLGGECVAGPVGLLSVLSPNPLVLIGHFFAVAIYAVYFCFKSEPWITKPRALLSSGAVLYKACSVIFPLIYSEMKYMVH
# Sequence of UniProt Q9C0B7 (Q9C0B7 whole entry, looked up): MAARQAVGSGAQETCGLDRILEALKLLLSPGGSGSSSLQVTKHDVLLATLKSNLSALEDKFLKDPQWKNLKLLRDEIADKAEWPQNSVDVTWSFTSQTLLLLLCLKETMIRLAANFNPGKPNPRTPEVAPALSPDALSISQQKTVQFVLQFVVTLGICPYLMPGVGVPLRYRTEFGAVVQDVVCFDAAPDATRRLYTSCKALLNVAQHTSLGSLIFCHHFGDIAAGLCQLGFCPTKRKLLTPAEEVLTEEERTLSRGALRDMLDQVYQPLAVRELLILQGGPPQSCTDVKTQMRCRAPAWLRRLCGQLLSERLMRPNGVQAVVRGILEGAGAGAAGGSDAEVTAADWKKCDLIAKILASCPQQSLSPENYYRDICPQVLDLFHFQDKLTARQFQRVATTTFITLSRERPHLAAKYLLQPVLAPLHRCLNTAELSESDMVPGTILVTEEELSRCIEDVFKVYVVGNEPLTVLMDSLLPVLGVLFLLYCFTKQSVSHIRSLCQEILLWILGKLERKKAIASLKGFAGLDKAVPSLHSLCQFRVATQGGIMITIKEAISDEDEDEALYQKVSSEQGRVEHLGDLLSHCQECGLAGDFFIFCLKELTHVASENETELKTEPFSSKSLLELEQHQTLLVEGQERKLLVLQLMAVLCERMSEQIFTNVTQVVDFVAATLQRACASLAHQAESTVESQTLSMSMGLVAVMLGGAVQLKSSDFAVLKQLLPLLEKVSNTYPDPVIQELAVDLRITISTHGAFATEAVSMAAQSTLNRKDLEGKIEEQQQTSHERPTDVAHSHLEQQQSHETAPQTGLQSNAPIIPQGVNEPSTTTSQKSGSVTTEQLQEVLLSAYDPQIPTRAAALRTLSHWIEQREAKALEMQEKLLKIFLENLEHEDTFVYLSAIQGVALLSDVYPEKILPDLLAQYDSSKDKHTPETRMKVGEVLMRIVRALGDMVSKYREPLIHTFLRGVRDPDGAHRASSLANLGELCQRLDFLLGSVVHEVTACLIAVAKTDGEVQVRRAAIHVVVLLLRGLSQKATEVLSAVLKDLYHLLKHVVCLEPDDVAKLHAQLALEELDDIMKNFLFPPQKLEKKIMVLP
# Sequence of UniProt P62316 (P62316 whole entry, looked up): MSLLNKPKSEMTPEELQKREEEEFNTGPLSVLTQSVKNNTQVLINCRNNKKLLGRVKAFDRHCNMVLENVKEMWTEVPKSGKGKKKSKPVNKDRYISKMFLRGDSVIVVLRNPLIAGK
# Sequence of UniProt Q96BD8 (Q96BD8 whole entry, looked up): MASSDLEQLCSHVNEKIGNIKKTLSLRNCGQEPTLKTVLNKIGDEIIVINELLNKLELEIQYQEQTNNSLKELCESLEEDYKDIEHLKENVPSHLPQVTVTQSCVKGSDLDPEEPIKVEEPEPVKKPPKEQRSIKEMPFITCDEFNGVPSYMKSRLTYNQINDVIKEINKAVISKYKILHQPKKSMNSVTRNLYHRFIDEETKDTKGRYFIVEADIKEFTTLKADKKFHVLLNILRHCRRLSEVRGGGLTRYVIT
# Sequence of UniProt Q01650 (Q01650 whole entry, looked up): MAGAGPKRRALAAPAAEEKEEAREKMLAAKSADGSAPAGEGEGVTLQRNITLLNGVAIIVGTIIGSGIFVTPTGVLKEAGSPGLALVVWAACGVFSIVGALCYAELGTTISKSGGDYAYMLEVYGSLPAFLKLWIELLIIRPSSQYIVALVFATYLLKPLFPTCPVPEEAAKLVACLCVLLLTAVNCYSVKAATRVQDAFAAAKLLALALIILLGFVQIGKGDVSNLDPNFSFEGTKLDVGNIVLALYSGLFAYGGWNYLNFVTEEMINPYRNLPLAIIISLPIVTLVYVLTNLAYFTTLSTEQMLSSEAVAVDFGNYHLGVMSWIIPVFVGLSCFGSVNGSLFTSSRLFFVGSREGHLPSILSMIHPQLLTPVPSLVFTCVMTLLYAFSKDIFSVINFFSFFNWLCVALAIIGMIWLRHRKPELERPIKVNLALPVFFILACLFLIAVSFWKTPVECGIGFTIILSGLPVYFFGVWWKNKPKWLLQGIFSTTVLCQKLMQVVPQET
# Sequence of UniProt P19623 (P19623 whole entry, looked up): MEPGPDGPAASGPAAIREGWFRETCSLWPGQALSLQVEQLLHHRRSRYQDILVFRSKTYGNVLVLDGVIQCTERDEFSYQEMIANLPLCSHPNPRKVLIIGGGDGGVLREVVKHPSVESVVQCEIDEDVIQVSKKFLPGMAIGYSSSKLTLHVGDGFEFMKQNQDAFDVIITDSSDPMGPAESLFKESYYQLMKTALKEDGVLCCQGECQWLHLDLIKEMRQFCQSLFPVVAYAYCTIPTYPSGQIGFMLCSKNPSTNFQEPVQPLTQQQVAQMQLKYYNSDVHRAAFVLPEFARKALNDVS
# Sequence of UniProt Q9UNE7 (Q9UNE7 whole entry, looked up): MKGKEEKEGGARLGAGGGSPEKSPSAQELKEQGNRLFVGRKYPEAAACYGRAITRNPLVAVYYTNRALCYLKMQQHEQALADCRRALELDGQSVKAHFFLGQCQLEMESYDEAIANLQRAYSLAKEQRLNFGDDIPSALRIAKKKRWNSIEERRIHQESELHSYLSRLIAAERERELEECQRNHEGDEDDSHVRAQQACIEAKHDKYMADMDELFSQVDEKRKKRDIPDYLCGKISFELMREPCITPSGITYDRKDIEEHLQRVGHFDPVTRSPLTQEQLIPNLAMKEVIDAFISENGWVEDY
# Sequence of UniProt Q8NDV3 (Q8NDV3 whole entry, looked up): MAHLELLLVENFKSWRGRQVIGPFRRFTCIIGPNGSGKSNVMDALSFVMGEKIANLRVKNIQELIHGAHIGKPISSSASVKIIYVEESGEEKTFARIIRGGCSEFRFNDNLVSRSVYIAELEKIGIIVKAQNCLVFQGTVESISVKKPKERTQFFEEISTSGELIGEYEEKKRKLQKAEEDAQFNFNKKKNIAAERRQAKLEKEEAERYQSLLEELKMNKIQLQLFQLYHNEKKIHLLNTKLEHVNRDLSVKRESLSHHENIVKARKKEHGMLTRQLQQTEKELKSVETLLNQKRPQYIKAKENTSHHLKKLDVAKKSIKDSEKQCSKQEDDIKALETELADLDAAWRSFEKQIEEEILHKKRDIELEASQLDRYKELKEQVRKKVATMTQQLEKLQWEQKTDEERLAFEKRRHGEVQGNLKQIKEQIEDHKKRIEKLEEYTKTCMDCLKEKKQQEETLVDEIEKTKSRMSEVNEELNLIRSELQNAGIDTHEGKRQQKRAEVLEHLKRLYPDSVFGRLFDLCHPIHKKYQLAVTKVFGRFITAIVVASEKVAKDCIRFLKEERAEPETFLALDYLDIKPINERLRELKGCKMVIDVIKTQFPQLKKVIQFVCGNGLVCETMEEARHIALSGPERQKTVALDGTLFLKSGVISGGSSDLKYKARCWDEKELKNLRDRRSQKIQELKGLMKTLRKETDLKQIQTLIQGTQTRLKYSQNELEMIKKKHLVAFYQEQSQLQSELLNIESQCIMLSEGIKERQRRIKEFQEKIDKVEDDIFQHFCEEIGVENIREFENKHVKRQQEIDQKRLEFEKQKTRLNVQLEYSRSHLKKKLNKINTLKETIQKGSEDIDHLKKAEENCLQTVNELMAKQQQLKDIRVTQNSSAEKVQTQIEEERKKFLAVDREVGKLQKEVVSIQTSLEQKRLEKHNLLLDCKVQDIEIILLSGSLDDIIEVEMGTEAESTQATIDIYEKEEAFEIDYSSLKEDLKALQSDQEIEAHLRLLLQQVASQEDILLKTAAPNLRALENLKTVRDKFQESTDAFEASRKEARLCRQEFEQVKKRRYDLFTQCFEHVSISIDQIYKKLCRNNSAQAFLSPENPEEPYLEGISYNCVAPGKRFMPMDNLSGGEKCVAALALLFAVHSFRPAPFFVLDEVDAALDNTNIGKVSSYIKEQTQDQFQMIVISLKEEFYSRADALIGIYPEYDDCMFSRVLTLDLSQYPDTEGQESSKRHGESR
Target,log2 fold change (nilotinib),log2 fold change [1],log2 fold change (dasatinib),log2 fold change [2],log2 fold change [3],log2 fold change (quisinostat),log2 fold change (tipifarnib),log2 fold change [4],log2 fold change [5],log2 fold change [6],log2 fold change [7],log2 fold change (vorinostat),log2 fold change (silmitasertib),log2 fold change [8],log2 fold change (entospletinib)
SKA1 (UniProt Q96BD8),-0.095,0.052,-0.034,0.023,-0.032,-0.104,0.039,0.038,-0.042,0.014,0.057,-0.586 (active),-0.036,-0.07,-0.021
SNRPD2 (UniProt P62316),0.014,0.015,0.024,0.015,-0.02,0.007,0.014,-0.027,0,-0.002,0,0.147,-0.021,0.015,0.001
SF3B6 (UniProt Q9Y3B4),0.045,0.013,-0.036,-0.028,-0.038,0.016,0.021,0,-0.054,-0.03,0.018,-0.273 (active),0.026,0.007,-0.015
SQLE (UniProt Q14534),0.082,0.014,-0.09,-0.039,0.024,0.191,0.018,-0.014,-0.032,-0.034,0.01,0.103,-0.056,-0.042,0.029
SRM (UniProt P19623),0.026,-0.009,-0.008,0.009,0.012,0.009,0.014,0.041,0.017,0.045,0.009,-0.029,0.008,0.052,0.001
TANGO6 (UniProt Q9C0B7),0.042,-0.056,-0.006,0.019,0.025,-0.056,0.044,0.046,-0.037,-0.001,0.007,-0.389 (active),0.019,-0.037,-0.009
SLC7A5 (UniProt Q01650),0.022,0.008,0.055,0.014,0.008,-0.106,0.003,0,-0.029,-0.003,0.034,0.109,-0.04,0.013,0.03
STUB1 (UniProt Q9UNE7),0.031,-0.027,-0.037,0.027,0.004,-0.06,-0.011,0.053,0.015,0.004,-0.012,-0.33 (active),0.015,0.006,0.019
SSB (UniProt E7ERC4),-0.059,0.165,0.007,0.198,-0.078,-0.198,0.171,0.152,-0.108,-0.128,-0.063,0.012,0.105,-0.11,-0.092
SMC1B isoform 3 (UniProt Q8NDV3),0.022,-0.041,-0.004,0.023,0.016,0.004,0.008,-0.014,-0.005,-0.055,-0.063,0.068,-0.011,0.026,0.004
